# The source made the active and inactive calls.
# What was measured:
# [1] = test system: PRMT1 (protein arginine N-methyltransferase 1); assay: small molecules binding arginine methyltransferase PRMT1 – biochemical, small-molecule microarray, 635 nm fluorescence, primary screen (AID 1088); details: higher = more signal;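 also: binding of Prmt1 protein to compounds spotted on small-molecule microarray slides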
# [2] = growth effects on S. cerevisiae YJM789 – YJM789 clinical isolate, OD600, 24 h, basal, primary screen (AID 1089); details: higher = more signal, called active from +8 up or from −8 down;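 also: growth of clinical yeast isolate S. cerevisiae YJM 789 seeded 1000 cells per well; test concentration not given here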
# [3] = S. pombe growth modifiers, basal conditions – strain 972, OD600, 24 h, no modulator, primary screen (AID 1090);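 also: basal condition with compound alone and no growth modifier present; test concentration not given here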; details: S. pombe 972 growth, higher = more signal, called active from +8 up or from −8 down
# [4] = budding yeast growth modifiers under rapamycin – strain BY4716, OD600, 96 h, primary screen (AID 1091); also: test concentration not given here; details: S. cerevisiae BY4716 + rapamycin, higher = more signal, called active from +8 up or from −8 down
# [5] = target: Torsin-1A-interacting protein 2 (Homo sapiens) (UniProt Q8NFQ8); assay: small molecules binding lysate-expressed LULL1 – cell lysate, human LULL1 lysate, 635/667 nm fluorescence, primary screen (AID 1092); details: small-molecule microarray, hLULL1 lysate binding, 635 nm fluorescence; higher = more signal;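 also: probe is lysate of COS7 cells overexpressing human LULL1; score merges per-feature 667 nm fluorescence with signal-to-noise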
# [6] = optical density change of DRC41 E. coli – strain DRC41, OD650, 24 h, E. coli filamentation project, primary screen (AID 1093);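 also: MC1000 strain lacking acrAB efflux and sulA so SOS filamentation is blocked; test concentration not given here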; details: E. coli DRC41 growth, higher = more signal, called active from +8 up or from −8 down
# [7] = probe aLefty2 binding to arrayed compounds – biochemical, biotinylated probe, 635/667 nm fluorescence, primary screen (AID 1094); details: small-molecule microarray, higher = more signal;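 also: score merges spot fluorescence near 667 nm with spot signal-to-noise ratio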
# [8] = test system: Noggin (protein binding on small-molecule microarray); assay: small molecules binding Noggin protein – biochemical, 635/667 nm fluorescence, primary screen (AID 1095); details: 635 nm fluorescence, higher = more signal;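 also: score merges 667 nm feature fluorescence with signal to noise over triplicate slides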
# [9] = target: Neurogenic locus notch homolog protein 3 (Homo sapiens) (UniProt Q9UM47); assay: small molecules binding NOTCH3 protein – biochemical, 635/667 nm fluorescence, primary screen (AID 1096); details: small-molecule microarray, 635 nm fluorescence, higher = more signal
# [10] = probe aEGFR binding to arrayed compounds – biochemical, biotinylated probe, 635/667 nm fluorescence, primary screen (AID 1097); details: small-molecule microarray, higher = more signal;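 also: probe is a biotinylated anti-EGFR antibody binding compounds printed on slides; score combines fluorescence near 667 nm and signal to noise of each spot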
# Chain of Neurogenic locus notch homolog protein 3 (Homo sapiens) (Q9UM47 whole entry, looked up): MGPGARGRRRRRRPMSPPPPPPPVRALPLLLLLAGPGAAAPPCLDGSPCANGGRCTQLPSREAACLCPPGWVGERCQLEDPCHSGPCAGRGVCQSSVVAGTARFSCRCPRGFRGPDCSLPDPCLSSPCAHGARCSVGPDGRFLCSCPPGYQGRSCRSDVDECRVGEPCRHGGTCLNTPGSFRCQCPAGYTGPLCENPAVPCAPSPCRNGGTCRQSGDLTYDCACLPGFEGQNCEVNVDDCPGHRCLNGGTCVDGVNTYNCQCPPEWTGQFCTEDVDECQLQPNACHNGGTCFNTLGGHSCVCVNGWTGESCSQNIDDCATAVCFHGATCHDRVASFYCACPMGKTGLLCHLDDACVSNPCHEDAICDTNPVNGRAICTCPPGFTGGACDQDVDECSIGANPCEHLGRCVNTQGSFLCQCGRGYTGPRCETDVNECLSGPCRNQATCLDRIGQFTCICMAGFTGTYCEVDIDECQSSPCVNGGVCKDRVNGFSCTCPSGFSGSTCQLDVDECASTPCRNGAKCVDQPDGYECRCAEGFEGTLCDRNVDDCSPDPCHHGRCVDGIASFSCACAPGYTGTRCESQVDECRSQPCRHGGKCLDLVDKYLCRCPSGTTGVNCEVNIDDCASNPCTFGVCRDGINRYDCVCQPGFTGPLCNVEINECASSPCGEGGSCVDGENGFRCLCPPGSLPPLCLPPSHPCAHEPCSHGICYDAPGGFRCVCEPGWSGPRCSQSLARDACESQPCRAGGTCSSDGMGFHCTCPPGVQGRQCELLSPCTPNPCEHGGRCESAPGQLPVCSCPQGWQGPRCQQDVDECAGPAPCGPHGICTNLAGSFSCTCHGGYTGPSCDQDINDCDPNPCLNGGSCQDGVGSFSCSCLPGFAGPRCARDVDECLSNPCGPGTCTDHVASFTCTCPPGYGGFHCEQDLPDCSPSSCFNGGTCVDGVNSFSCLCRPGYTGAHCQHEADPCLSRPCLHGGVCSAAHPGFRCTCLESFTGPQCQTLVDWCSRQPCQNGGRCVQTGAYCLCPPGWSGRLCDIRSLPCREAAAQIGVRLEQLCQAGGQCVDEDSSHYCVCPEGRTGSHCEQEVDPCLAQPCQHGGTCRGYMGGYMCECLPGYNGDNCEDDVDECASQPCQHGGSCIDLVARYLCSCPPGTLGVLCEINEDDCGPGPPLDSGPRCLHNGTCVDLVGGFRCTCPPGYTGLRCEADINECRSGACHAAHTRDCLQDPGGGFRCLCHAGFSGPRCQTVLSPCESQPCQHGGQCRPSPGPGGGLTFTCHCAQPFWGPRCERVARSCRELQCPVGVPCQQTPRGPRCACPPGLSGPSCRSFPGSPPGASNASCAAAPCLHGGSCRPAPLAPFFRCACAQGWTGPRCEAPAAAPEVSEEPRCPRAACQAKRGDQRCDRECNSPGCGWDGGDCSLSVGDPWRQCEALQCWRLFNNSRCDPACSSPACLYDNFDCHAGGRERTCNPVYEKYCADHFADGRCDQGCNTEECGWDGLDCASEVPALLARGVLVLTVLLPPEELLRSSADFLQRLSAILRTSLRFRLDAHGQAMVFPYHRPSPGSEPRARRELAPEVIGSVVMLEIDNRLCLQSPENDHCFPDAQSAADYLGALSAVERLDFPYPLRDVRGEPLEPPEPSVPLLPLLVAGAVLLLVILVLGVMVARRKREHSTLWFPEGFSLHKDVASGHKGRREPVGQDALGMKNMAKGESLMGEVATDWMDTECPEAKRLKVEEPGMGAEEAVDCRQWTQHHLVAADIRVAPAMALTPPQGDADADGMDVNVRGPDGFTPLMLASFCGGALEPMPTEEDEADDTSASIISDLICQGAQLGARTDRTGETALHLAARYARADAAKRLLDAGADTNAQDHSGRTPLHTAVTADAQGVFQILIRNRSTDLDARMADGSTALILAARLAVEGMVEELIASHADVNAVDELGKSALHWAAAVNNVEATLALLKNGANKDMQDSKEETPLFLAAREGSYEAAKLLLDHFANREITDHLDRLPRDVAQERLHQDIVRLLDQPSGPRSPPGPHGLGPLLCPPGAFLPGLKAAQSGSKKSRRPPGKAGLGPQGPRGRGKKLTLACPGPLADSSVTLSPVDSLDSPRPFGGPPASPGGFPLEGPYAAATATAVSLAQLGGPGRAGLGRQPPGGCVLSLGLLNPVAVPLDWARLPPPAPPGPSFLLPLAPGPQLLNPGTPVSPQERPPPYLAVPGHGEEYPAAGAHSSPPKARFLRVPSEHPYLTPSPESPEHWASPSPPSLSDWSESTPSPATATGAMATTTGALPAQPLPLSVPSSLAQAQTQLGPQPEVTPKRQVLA
# Chain of Torsin-1A-interacting protein 2 (Homo sapiens) (Q8NFQ8 whole entry, looked up): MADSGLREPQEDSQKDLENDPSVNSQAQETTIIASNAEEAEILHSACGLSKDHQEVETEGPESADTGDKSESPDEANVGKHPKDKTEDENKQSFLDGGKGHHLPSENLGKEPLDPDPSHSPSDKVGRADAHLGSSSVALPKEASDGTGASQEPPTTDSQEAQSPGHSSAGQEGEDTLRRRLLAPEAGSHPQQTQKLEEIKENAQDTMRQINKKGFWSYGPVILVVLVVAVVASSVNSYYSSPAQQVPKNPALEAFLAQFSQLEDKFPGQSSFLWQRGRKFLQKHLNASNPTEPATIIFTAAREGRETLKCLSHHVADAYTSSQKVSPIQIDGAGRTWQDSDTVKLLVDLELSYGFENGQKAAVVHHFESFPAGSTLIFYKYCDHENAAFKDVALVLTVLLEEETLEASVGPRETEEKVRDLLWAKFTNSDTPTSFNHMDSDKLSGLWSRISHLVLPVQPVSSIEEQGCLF
Compound,composite z-score [1],z-score [2],z-score [3],z-score [4],composite z-score [5],z-score [6],composite z-score [7],composite z-score [8],composite z-score [9],composite z-score [10]
C#C[C@@H]1Oc2ccccc2S(=O)(=O)N2CCC[C@H]12,-1.07,-0.0284 (inactive),0.809 (inactive),-2.55 (inactive),-0.875,-1.1 (inactive),0.0886,0.18,-0.176,0.056
CO[C@@H]1COC(=O)CC=C[C@@H](C)[C@@H]2C=C[C@@H](O)[C@@H](COC(=O)CC=C[C@H]1C)O2,1.44,-1.85 (inactive),-0.862 (inactive),-0.562 (inactive),-0.284,-0.552 (inactive),-0.19,1.29,0.0667,-0.0112
CC(CCN1CCCCc2nc(C)c(C)cc21)=NOC(C)CN1CCCc2nc(C)c(C)cc21 (stereo not given),1.52,-1.19 (inactive),-1.06 (inactive),-0.321 (inactive),2.91,0.162 (inactive),0.447,1.07,1.04,0.509
COCCNC(=O)OCC1CCCC2(CC(OC(=O)NCCc3ccc(F)cc3)CC(CCC(=O)N[C@@H](C)C(=O)OC)O2)O1 (stereo not given in full),1.5,0.104 (inactive),-0.0142 (inactive),0.647 (inactive),0.876,0.0947 (inactive),-0.0845,0.403,1.08,0.433
C=C(/C(=C/C[C@H](OC(C)=O)c1ccc(OCCO)cc1)c1cnc2ccccc2c1)C(C)C,1.44,-1.75 (inactive),-2.26 (inactive),-1.03 (inactive),1.67,1.19 (inactive),-0.062,1.58,1.1,-0.204
C=CCN1C(=O)[C@]2(O[C@H](CCn3cc(CCO)nn3)[C@@H]([Si](C)(C)c3ccc(OC)cc3)[C@@H]2C)c2cc(N3CCOC3=O)ccc21,1.19,-0.621 (inactive),-0.111 (inactive),-0.0506 (inactive),2.79,-0.342 (inactive),-0.271,0.432,0.231,-0.256
Cn1cccc1C(O)C1C=CC2C(=O)NC(=O)C2N1Nc1ccccn1 (stereo not given),0.408,0.0886 (inactive),1.23 (inactive),0.0533 (inactive),-0.503,-0.975 (inactive),-0.19,-0.0645,-0.929,0.0865
CN1C(=O)C2C(C1=O)C1C=C(CCCO)C2C(c2ccc(CN3CCCC3)cc2)N1C (stereo not given),-0.0446,-0.363 (inactive),0.652 (inactive),-0.14 (inactive),-0.0999,0.145 (inactive),-0.193,-0.347,-0.575,-0.133
COC(=O)c1c(CC[C@@H](CO)NC(=O)N[C@H](Cc2ccccc2)Cn2cc(-c3ccccc3N)nn2)oc(C(C)=O)c1C(=O)OC,1.19,-0.231 (inactive),-1.15 (inactive),0.2 (inactive),1.05,0.382 (inactive),0.323,0.173,0.492,0.195
CCCNC(=O)[C@@H]1c2ccccc2C(=O)N(c2ccc(C)cn2)[C@H]1c1ccc(CO)cc1,0.129,-1.03 (inactive),-0.144 (inactive),-0.926 (inactive),0.553,-0.0365 (inactive),-0.0769,-1.08,-0.798,-0.299
CN(C)C(=O)[C@@]1(Cc2ccccc2)N=C(c2ccc(OCCCO)cc2)O[C@H]1c1ccccc1CN=[N+]=[N-],1.56,-1.88 (inactive),-0.31 (inactive),0.477 (inactive),3.17,0.73 (inactive),0.578,0.801,0.969,0.361
O=C1c2ccccc2[C@@]2(Cc3ccccc3N(C3CC3)C2=O)[C@H](c2ccc(CO)cc2)N1Cc1ccccc1C(F)(F)F,0.51,-0.104 (inactive),-0.995 (inactive),-1.47 (inactive),1.83,-2.03 (inactive),0.104,-1.31,-0.0714,-0.171
CCOC(=O)C[C@H]1[C@H](OC(=O)c2cc3ccccc3oc2=O)[C@@H](NC(=O)c2ccc3ccccc3n2)c2cc(OCCCO)ccc2N1C(=O)c1ccccc1,0.5,0.282 (inactive),-0.738 (inactive),0.156 (inactive),0.413,0.471 (inactive),-0.0171,0.603,0.724,0.0745
O=C1[C@H]2[C@H]3[C@H](O)[C@H](O)CC(=NOC[C@@H](O)COCc4ccco4)[C@H]3CC[C@H]2C(=O)N1c1cccc(Oc2ccccc2)c1,-0.267,-0.19 (inactive),0.549 (inactive),-0.502 (inactive),-0.306,0.354 (inactive),-0.172,1.55,-0.413,-0.174
O=C1O[C@@H](c2ccccc2)[C@@H](c2ccccc2)N2[C@@H](c3ccc(O)cc3)[C@]3(C(=O)Nc4ccccc43)[C@@H](C(=O)O)[C@H]12,1.24,0.462 (inactive),-0.253 (inactive),-0.408 (inactive),2.45,1.14 (inactive),-0.0753,-0.335,0.166,-0.041
